Several values for one entry are separate records, joined by “and”; a condition that tells them apart may be missing. Equal entries are not always repeated. The campaign covered roughly 220,000 compounds. About 10 (0.005%) were called active. No stated cut-off is given here; in the data, active means maximum fold increase above about 1.5; inconclusive means no clear call, values can overlap the other calls; inactive means below that; tested in PC3 cells. These entries were drawn from the full list.
Assay: enhancers of HSV replication in host cells, fold increase, host cell viability (AID 1956)
Settings: HSV replication augmentation in cells; fold increase: measured here: primary screen fold increase 10 uM, at 10 µM, stronger effect = higher value; maximum fold increase: at 0.098 µM, stronger effect = higher value; viability: measured here: host cell viability series, at 25 µM, stronger effect = lower value

SMILES	fold increase	outcome	maximum fold increase	viability [%]
CCOC(=O)c1nnn2c1nc(N1CCN(c3ccccc3)CC1)c1ccccc12	1.01	inactive	–	–
CC1=C(N2CCN(c3ncccn3)CC2)CCC1=O	1.12	inactive	–	–
N#CCc1c(C#N)c(N)nc(N2CCCC2)c1C#N	0.85	inactive	–	–
COc1ccc(-c2nc3c(s2)CCc2onc(-c4ccc(Br)cc4)c2-3)cc1	0.69	inactive	–	–
C=CCSC(CC)(CC)C(N)=O	1.35	–	1.19 (inactive)	104
COCOc1cc(O)c(C(=O)/C=C/c2ccc(OCOC)c(OCOC)c2)c(OCOC)c1	0.92	inactive	–	–
O=C(NC1CCN(Cc2ccccc2)CC1)c1ccc(Oc2cc(Cl)cc(Cl)c2)o1	0.88	inactive	–	–
CN(C)/C=C(/C(=O)c1ccc(Cl)c(Cl)c1)c1nnnn1-c1ccccc1	1.22	inactive	–	–
COc1ccc2nc(NC(=O)NC3CCCCC3)sc2c1	0.94	inactive	–	–
C=CCOC(=O)C1=C[C@H](c2ccc(Br)cc2)C[C@H](OCCCCO)O1	0.91	inactive	–	–
O=C(CCl)Nc1ccc(Sc2ccc(NC(=O)CCl)cc2)cc1	0.77	inactive	–	–
CC(C)c1ccc(NC(=S)NC2CC3C=CC2C3)cc1 (centres undefined)	0.94	inactive	–	–
CCCNc1c(N)c(=O)c1=O	0.92	inactive	–	–
CCCc1ccc(C(=O)[C@@H]2[C@@H](C(C)=O)N3c4ccc(F)cc4C=C[C@@H]3[C@@]23C(=O)Nc2ccccc23)cc1	1	inactive	–	–
Nc1c(N(CCO)C(=O)C2CCCCC2)c(=O)[nH]c(=O)n1Cc1ccccc1	0.95	inactive	–	–
CC1CC(=O)Nc2ccccc2N1S(=O)(=O)c1cccs1 (centres undefined)	1.03	inactive	–	–
C=C1CCN([C@@H](Cc2ccccc2)C(=O)N2CCOCC2)S(=O)(=O)c2ccccc21	0.89	inactive	–	–
CC1CC(NC(=O)/C(C#N)=C/c2ccc[nH]2)CC(C)(C)C1 (centres undefined)	0.99	inactive	–	–
Cc1nn2c(NCCN(C)C)c3c(nc2c1-c1ccccc1)CCC3	0.77	inactive	–	–
COc1ccccc1C1=CC(=O)CCC1	0.81	inactive	–	–

SMILES	fold increase	outcome	maximum fold increase	viability [%]
COCCCn1c(-c2cccs2)nc2nc3ccccc3nc21	0.9	inactive	–	–
O=C(CCNc1n[nH]c(=O)[nH]c1=O)N/N=C\c1ccc(Br)cc1	1	inactive	–	–
CC1(C)CC(CNCCC(c2ccc(F)cc2)c2ccco2)CCO1 (centres undefined)	0.96	inactive	–	–
COc1ccc(CCn2c(NN=C3CCCC3)nc3c2c(=O)[nH]c(=O)n3C)cc1	0.93	inactive	–	–
CSC1=NC2(C)CCCCC2C12C=CC(=O)C=C2 (centres undefined)	0.88	inactive	–	–
CCOC(=O)c1ccccc1NC(=O)c1c(N)n(C)c(=O)[nH]c1=O	0.6	inactive	–	–
Cc1ccc(-c2csc(NCCc3nc4cc(Cl)c(Cl)cc4n3CCOCCO)n2)cc1	0.88	inactive	–	–
CN(C)S(=O)(=O)c1ccc(NC(=O)COC(=O)Cn2[nH]c(=O)c3ccccc3c2=O)cc1	0.93	inactive	–	–
Nc1nc(Nc2ccccc2)nc(NCCO)c1[N+](=O)[O-]	0.82	inactive	–	–
C=CCSc1nnc2c(n1)-c1cccc3cccc-2c13	0.7	inactive	–	–
O=C1N[C@H](Cc2ccccc2)C(=O)N[C@H]1Cc1cn(S(=O)(=O)c2ccccc2)c2ccccc12	0.74	inactive	–	–
O=C(COc1ccccc1[N+](=O)[O-])N/N=C/c1ccc[nH]1	1	inactive	–	–
Cc1ccc(N2C(=O)CC(Nc3cccc4ccccc34)C2=O)cc1 (centres undefined)	0.96	inactive	–	–
CC(=O)NC(=S)Nc1ccc(NC(=O)c2cccnc2)cc1	0.97	inactive	–	–
COc1ccc(/C=N/n2nnnc2N)cc1OC	0.91	inactive	–	–
Cc1ccc(/C=N/NC(=S)NC2CCCCC2)o1	0.99	inactive	–	–
O=C(O)C1CCN(C(=O)c2cc(F)cc3c2OCOC3)CC1	1.05	inactive	–	–
C[C@H]1CC[C@]2(O[C@@H](CCO)C[C@@H](O)[C@@H]2O)O1	0.79	inactive	–	–
O=C(O)CCCCCCCCCC[n+]1ccccc1	0.88	inactive	–	–
COc1ccc2c(c1)CCNC2Cc1ccc(OC)c(O)c1 (centres undefined)	0.84	inactive	–	–

SMILES	fold increase	outcome	maximum fold increase	viability [%]
O=C1c2ccccc2S(=O)(=O)c2cc(N3CCN(c4ccccn4)CC3)ccc21	0.92	inactive	–	–
CCOC(=O)c1ccc(NC(=O)c2c(N)n(C)c(=O)[nH]c2=O)cc1	0.86	inactive	–	–
COC(=O)c1cc(NC(=O)c2cc(C(C)(C)C)nn2Cc2cccc(C)c2)ccc1N1CCOCC1	0.93	inactive	–	–
COc1ccc(-c2csc(NC3OC(=O)c4ccccc43)n2)cc1 (centres undefined)	0.65	inactive	–	–
O=C(O)Cc1csc(-c2cccc(Oc3ccccc3)c2)n1	1.01 and 0.89	inactive	–	–
Cc1ccc(CNC(=O)c2ccc3c(c2)S(=O)(=O)c2ccccc2C3=O)cc1	0.82	inactive	–	–
O=C(Cc1ccccc1)Nc1c(Cl)ccc2nsnc12	1.01	inactive	–	–
COc1ccc(Cl)cc1CSc1ncn[nH]1	0.97	inactive	–	–
Cc1c(NC(=O)C(=O)N/N=C/c2cccs2)c(=O)n(-c2ccccc2)n1C	0.92	inactive	–	–
O=C(NC1CC1)C1=C[C@H](c2coc3ccccc3c2=O)C[C@H](OCCCCO)O1	0.73	inactive	–	–
CC(C)Cc1ccc(C(C)C(=N)N)cc1 (centres undefined)	0.92	inactive	–	–
CC(C)(C)n1nc(Cc2cccc3ccccc23)c(C#N)c1N	0.79	inactive	–	–
Oc1ccc(-c2nnc(Nc3ccccc3)c3ccccc23)cc1	0.8	inactive	–	–
CC1(C)CC(N2CCN(C(c3ccccc3)c3ccccc3)CC2)=CC(=[N+]2CCCCC2)C1	0.65	inactive	–	–
C#CCOCCOCCOCCNc1nc(N2CCN(C(=O)C([C@@H](C)CC)n3cc(C(N)COC(=O)C(F)(F)F)nn3)CC2)nc(N2CCN(C(=O)[C@H](Cc3ccc(O)cc3)n3cc(C(N)[C@H](C)CC)nn3)CC2)n1 (some centres undefined)	0.87	inactive	–	–
C#CCNC(=O)[C@H](Cc1ccc(C(=O)c2ccccc2)cc1)NC(=O)OC(C)(C)C	0.7	inactive	–	–
COc1ccccc1-n1cn[nH]c1=S	0.88	inactive	–	–
O=C(O)CCn1c(O)c(C=C2N=c3ccccc3=N2)sc1=S	1.18	inactive	–	–
Cc1nc(Cl)c(C#N)c2c1CCCC2	0.96	inactive	–	–

— PubChem BioAssay AID1956 (SRMLSC, 2009)
